An excerpt weighted towards active compounds, which were near 3% of everything screened.
KDM4E inh: qHTS Assay for Inhibitors of Human Jumonji Domain Containing 2E (JMJD2E); Lysine-specific demethylase 4E (Homo sapiens), B2RXH2; JMJD2E catalytic domain, FDH-coupled NADH fluorescence (FDH is formaldehyde dehydrogenase); Potency, µM (series often up to 57.1 µM), without a hit: at the highest dose activity change, negative = inhibition, hits mostly inhibitors; hit rate 1.6% among 230,000; AID 2147, 2009; active = well fitted inhibition curve with a large enough effect, not every such curve was filed as active; inconclusive = small, poorly fitted or top-dose-only effect, or another doubt; inactive = no such curve, though single readings can be large or run the other way;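 also: potency is read from the fitted curve at half-maximal effect; 0% = wells with enzyme and -100% = buffer wells without enzyme; nearly all actives have a fitted effect of over 50% in size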
Target sequence (B2RXH2 1-337 limits assumed): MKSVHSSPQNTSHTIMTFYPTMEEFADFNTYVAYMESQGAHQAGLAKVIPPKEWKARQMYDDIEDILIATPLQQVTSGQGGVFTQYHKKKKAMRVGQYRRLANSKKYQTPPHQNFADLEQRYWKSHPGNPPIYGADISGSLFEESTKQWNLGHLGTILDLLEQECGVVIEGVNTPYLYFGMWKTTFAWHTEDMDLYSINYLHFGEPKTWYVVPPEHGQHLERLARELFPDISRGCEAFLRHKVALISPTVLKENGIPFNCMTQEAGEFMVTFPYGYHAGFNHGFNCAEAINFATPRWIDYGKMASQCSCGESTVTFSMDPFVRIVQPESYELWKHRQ
Tau ThT inhib: qHTS for Inhibitors of Tau Fibril Formation, Thioflavin T Binding | Potency, µM (series often up to 57.4 µM), for the others: at the highest dose activity, negative = inhibition, most hits filed as inhibitors | recombinant tau K18 P301L, heparin-induced fibrillization, ThT fluorescence | hit rate 2.1% among 270,000 | Microtubule-associated protein tau (Homo sapiens), P10636; also: potency is read from the fitted curve at half-maximal effect; nearly all actives have a fitted effect of over 55% in size
Target sequence (P10636 561-689 P618L limits assumed): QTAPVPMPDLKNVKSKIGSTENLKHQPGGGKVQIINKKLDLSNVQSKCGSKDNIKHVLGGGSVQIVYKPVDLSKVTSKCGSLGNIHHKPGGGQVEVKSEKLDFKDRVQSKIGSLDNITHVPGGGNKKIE
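K18 P301L tau (15 uM + 0.24 uM Alexa 594-tagged), heparin 20 uM, NaOAc pH 7, 6 h 37 C; ThT 30 uM, 1 h RT, ex 450/em 510 nm.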
Tau fibril FP: qHTS for Inhibitors of Tau Fibril Formation, Fluorescence Polarization. Microtubule-associated protein tau (Homo sapiens), P10636. K18 P301L tau heparin fibrillization, Alexa594 FP, 6 h. Potency, µM (series often up to 57.7 µM), inactives show top-dose activity, negative = inhibition, hits mostly inhibitors. hit rate 0.39% among 280,000. AID 1468, 2008; also: potency is read from the fitted curve at half-maximal effect; nearly all actives have a fitted effect of over 55% in size
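Human tau K18 […] P301L fragment, 15 uM unlabeled plus 0.24 uM Alexa 594-labeled tau (final), with compound and 20 uM heparin in 100 mM sodium acetate pH 7; 6 hr at 37 C, then Alexa 594 FP read.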
Tau fluor cs: Counterscreen qHTS for Inhibitors of Tau Fibril Formation, Fluorescence Polarization; Potency, µM (titrated, usually from 57.7 µM), for inactives: top-dose activity change, negative = decrease; hit rate 0.93% among 280,000; tau K18 P301L Alexa594 fluorescence, heparin fibrillization; AID 1463, 2008; also: potency is read from the fitted curve at half-maximal effect; nearly all actives have a fitted effect of over 55% in size
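Human tau K18 P301L (15 uM unlabeled, 0.24 uM Alexa 594-labeled) in 100 mM sodium acetate pH 7 with 20 uM heparin, 6 hr at 37 C. ThT 30 uM added, 1 hr ambient; Alexa 594 FP and total fluorescence read at 555/632 nm.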
Coupling enz: qHTS Assay for Inhibitors of Fructose-1,6-bisphosphate Aldolase from Giardia Lamblia: Coupling assay counterscreen | AID 2472, 2010 | hit rate 0.67% among 290,000 | coupling enzyme system counterscreen, AmpLite Red fluorescence | activity change, negative = inhibition, % at 58.2 µM, hits read low; in the data active = activity change below about -30%
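Counterscreen lacking aldolase: glyceraldehyde-3-phosphate coupling-enzyme reagent preincubated 10 min at RT with compound (at 57.5 uM final), then substrate/coupling system with AmpLite Red added; fluorescence read at 525/598 nm after 20 min RT.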
* = called active by the depositor; [ ] = another dose, or the depositor's remark. Unless noted, calls follow the shape of the dose curve; as a rule, active = well fitted curve in the direction sought with a large enough effect; inconclusive = small, poorly fitted or top-dose-only effect, or another doubt; inactive = no such curve, though single readings can be large; an effect the other way counts as inactive or inconclusive. Unless noted, % is scaled to controls: 0 for no effect and ±100 for the full control effect.

COc1ccc2[nH]c(=O)c(CNc3ccccc3)cc2c1 was read as KDM4E inh -1%, Tau ThT inhib -9%, Tau fibril FP inconclusive, Tau fluor cs -6% and Coupling enz -35*.
CN1CCN(CCC(=O)N/N=C/c2cc([N+](=O)[O-])ccc2O)CC1 was read as KDM4E inh 0.89µM*, Tau ThT inhib inconclusive, Tau fibril FP 1%, Tau fluor cs -5% and Coupling enz -4.
Screening O=C(Oc1ccccc1)C1O[C@@H]1c1ccccc1 (stereo partly specified) returned KDM4E inh -5%, Tau ThT inhib -12%, Tau fibril FP -13%, Tau fluor cs -10% and Coupling enz 0.
O=C(O)c1ccccc1N/N=C/C1=C(N2CCOCC2)C(=C\c2ccccc2)/CC1 was read as KDM4E inh inconclusive, Tau ThT inhib 10µM*, Tau fibril FP -8%, Tau fluor cs inconclusive and Coupling enz 2.
For CCOC(=O)C1=C(CS(=O)(=O)c2ccc(F)c(C)c2)NC(=O)NC1c1ccc(F)c(F)c1 (stereo unspecified) the results were Tau ThT inhib -5%, Tau fibril FP -6% and Tau fluor cs -20%.
Cc1cccc2[nH]c3c(N4CC=C(c5ccc(F)cc5)CC4)ncnc3c12 was read as KDM4E inh inconclusive, Tau ThT inhib inconclusive, Tau fibril FP inconclusive, Tau fluor cs 14µM*[quencher] and Coupling enz 3.
For Cc1ccc(NC2=C(N3CCOCC3)C(=O)c3ccccc3C2=O)cc1 the results were KDM4E inh inconclusive, Tau ThT inhib inconclusive, Tau fibril FP inconclusive, Tau fluor cs inconclusive and Coupling enz -50*.
`O=C(/C=C/c1ccco1)NC(=S)Nc1ccc(C(=O)O)cc1` gave Coupling enz -3.
Screening COc1cc(/C=C2\SC(c3ccc(C)cc3)=NC2=O)cc(OC)c1O returned KDM4E inh inconclusive, Tau ThT inhib 5µM*, Tau fibril FP inconclusive, Tau fluor cs inconclusive and Coupling enz -8.
For O=[N+]([O-])c1ccc(N/N=C/c2cccc(O)c2O)c(S(=O)(=O)N2CCOCC2)c1 the results were KDM4E inh 14µM*, Tau ThT inhib inconclusive, Tau fibril FP 0%, Tau fluor cs inconclusive and Coupling enz -10.
COc1cc(/C=C2/SC(=O)NC2=O)ccc1OC(=O)c1ccco1 was read as Coupling enz -5.
`CC(=O)OCC(=O)[C@@]1(O)CCC2C3C[C@H](C)C4=CC(=O)C=CC4(C)C3C(O)CC21C` (stereo partly specified) gave Tau ThT inhib -1%, Tau fibril FP 1%, Tau fluor cs -2% and Coupling enz -1.
O=C(O)c1cc(NN=Nc2ccc(Br)cc2)cc([N+](=O)[O-])c1 was read as KDM4E inh inconclusive, Tau ThT inhib 14µM*, Tau fibril FP 1%, Tau fluor cs -28% and Coupling enz 9.
For COc1cccc(N=Nc2ccc(O)c3ncccc23)c1 the results were Coupling enz -4.
For COc1cc(/C=C/c2cc(OC(C)=O)c3ccccc3n2)c(OC(C)=O)c([N+](=O)[O-])c1 the results were KDM4E inh -29%, Tau ThT inhib 3.2µM*, Tau fibril FP inconclusive, Tau fluor cs 13µM*[quencher] and Coupling enz 6.
For Cc1cc(C)cc(NC(=O)C(=O)NCCc2c[nH]c3ccccc23)c1 the results were KDM4E inh -10%, Tau ThT inhib inconclusive, Tau fibril FP -4%, Tau fluor cs 16µM*[quencher] and Coupling enz -2.
For Cn1ncc2c(NCc3ccc(F)cc3)ncnc21 the results were Tau ThT inhib 8%, Tau fibril FP -4% and Tau fluor cs 8%.
COc1ccc(/C=N/NC(=O)c2ccc(C)cc2)cc1CN1CCN(c2ccc(F)cc2)CC1 was read as KDM4E inh 1%, Tau ThT inhib -20%, Tau fibril FP -1%, Tau fluor cs inconclusive and Coupling enz 6.
For O=C(Nc1nc2c(F)cc(F)cc2s1)c1ccco1 the results were Coupling enz -3.
Screening COc1cccc(CS(=O)(=O)c2nnnn2-c2ccccc2)c1 returned KDM4E inh 2%, Tau ThT inhib inconclusive, Tau fibril FP -3%, Tau fluor cs -8% and Coupling enz 2.
Screening CCOC(=O)CN1C(=O)S/C(=C\c2ccc(-c3ccc(C(=O)O)c(Cl)c3)o2)C1=O returned Coupling enz -1.
CC(=O)c1ccc(S(=O)(=O)Nc2ccc(N3CCOCC3)cc2)cc1 was read as Coupling enz 1.
Screening CN(C)c1ccc(NC(=O)Cn2cc(S(=O)(=O)Cc3ccccc3Cl)c3ccccc32)cc1 returned Tau ThT inhib inconclusive, Tau fibril FP 17% and Tau fluor cs 11µM*[quencher].
Screening COc1ccc(-c2oc(NC(C)=O)c(C#N)c2-c2ccc(OC)cc2)cc1 returned KDM4E inh -3%, Tau ThT inhib inconclusive, Tau fibril FP inconclusive, Tau fluor cs 16µM*[quencher] and Coupling enz 8.
Cc1ccc(/C=N\NC(=O)C2COc3cc4ccccc4cc3O2)o1 (stereo unspecified) was read as KDM4E inh inconclusive, Tau ThT inhib inconclusive, Tau fibril FP 0%, Tau fluor cs -26% and Coupling enz 4.
For Cc1cc(C)c2c(c1)/C(=C/C(=O)c1ccc(Br)s1)C(=O)N2 the results were KDM4E inh 1%, Tau ThT inhib 28µM*, Tau fibril FP -13%, Tau fluor cs 20µM*[quencher] and Coupling enz 4.
For COc1cc(O)c(C(=O)/C=C/c2ccccc2)c(OC)c1 the results were KDM4E inh 8%, Tau ThT inhib inconclusive, Tau fibril FP 6%, Tau fluor cs -22% and Coupling enz -1.
`Cc1cccc(OCC(=O)N(Cc2cccc(Cl)c2)Cc2ccco2)c1C` gave Tau ThT inhib -10%, Tau fibril FP -1% and Tau fluor cs -10%.
`O=C1NNC(c2ccccc2)=N/C1=C\c1ccccc1Cl` gave KDM4E inh -3%, Tau ThT inhib inconclusive, Tau fibril FP inconclusive, Tau fluor cs -8% and Coupling enz -15.
Screening COc1ccc(OC)c(C2CC(=O)N3CN(c4cccc(Cl)c4)CSC3=C2C#N)c1 (stereo unspecified) returned KDM4E inh inconclusive, Tau ThT inhib 28µM*, Tau fibril FP inconclusive, Tau fluor cs inconclusive and Coupling enz -6.

Screening results: PubChem BioAssay, National Center for Advancing Translational Sciences (NCATS)
